Data as given in PubChem BioAssay (Tox21).
Results filed as inconclusive are left out. A number with no mark means an inactive call. Active and inactive are the calls of the source. Calls follow the shape of the dose curve; as a rule, active = well fitted cell-killing curve with a large enough effect in the repeat runs; inconclusive = weak or mixed curves, or effect the other way; inactive = no such curve, though single readings can be large or run the other way.

Experiment: qHTS assay to identify small molecule antagonists of the sonic hedgehog signaling (Shh) pathway - cell viability counter screen (AID 1259367); also: nearly all actives have a fitted effect of over 55% in size
Settings: NIH/3T3 Gli1-Luc viability, CellTiter-Fluor, 24 h; series mostly up to 92.4 µM
Excerpt: National Center for Advancing Translational Sciences [NCATS]
NIH Chemical Genomics Center [NCGC]
U.S. Environmental Protection Agency [EPA]
National Institutes of Environmental Health Sciences [NIEHS]
National Toxicology Program [NTP]
U.S. Food and Drug Administration [FDA]
The sonic hedgehog (Shh) pathway is essential for normal embryonic development. Dysregulation of the Shh pathway can cause severe developmental defects in organs. Therefore chemicals that interfere with the pathway are potential developmental toxicants. A cell line designated 3T3Gli1-Luc (DMB/OARSA/CFSAN/FDA, Laurel, MD), a NIH/3T3 derived clone containing stably integrated Gli1-Luc reporter is used to detect chemical interference of the Shh pathway, by changes in the expression of the firefly Luc gene under the control of the Gli1 transcriptional response element. This cell line was used to screen Tox21 libraries for identifying and prioritizing the potential developmental toxicants that interfere Shh pathway. Conditioned medium-stimulated mode was used to screen for chemicals inhibiting Shh signaling. The cytotoxicity of the compounds was tested in parallel by measuring the cell viability using CellTiter-Fluor assay system (Promega, Madison, WI) in the same wells.
Tox21 Assay Protocol Summary:
3T3 Gli1-Luc cells were dispensed at 2,000 per well in 5uL of culture medium into white solid bottom 1536-well plates (Greiner Bio-One, Monroe, NC) using a Multidrop Combi (Thermo Scientific, Waltham, MA) dispenser. The assay plates were incubated at 37 C and 5% CO2 for 4hr, and then 23nL of compounds dissolved in DMSO and positive control were transferred using a Pintool station (Wako, San Diego, CA). The compound transfer was followed by the addition of 1ul conditioned medium or assay buffer using two separate tips of Flying Reagent Dispenser (FRD, Aurora Discovery, San Diego, CA). The assay plates were incubated at 37C and 5% CO2 for 24hr. For viability read, after 23hr of compound treatment, 1uL of CellTiter-Fluor reagent (Promega Corporation, Madison, WI) was added to each well of the assay plates using Flying Reagent Dispenser (FRD, Aurora Discovery, San Diego, CA) and incubated the assay plates at 37C for 1hr. The fluorescence signal was quantified using a ViewLux plate reader (Perkin Elmer, Shelton, CT).
% is scaled to controls: 0 for no effect and ±100 for the full control effect.

Row | SMILES | outcome | viability change, negative = cytotoxic
1 | c1ccc(SCCSc2ccccc2)cc1 | inactive | –
2 | CC12CCC(CC1=O)C2(C)C (stereo not given) | inactive | –
3 | CCCCCCCCCCCCCCCCCC(=O)OCCCCCCCCCCCCCC(C)C | inactive | –
4 | NS(=O)(=O)c1cc(C2(O)NC(=O)c3ccccc32)ccc1Cl (stereo not given) | inactive | –
5 | CCN1CCCC1CNC(=O)c1cc(S(N)(=O)=O)ccc1OC (stereo not given) | inactive | –
6 | CC(C)N1C(=O)c2ccccc2C1=O | inactive | –
7 | CCCCC=O | inactive | –
8 | Nc1ccc2cc(S(=O)(=O)O)ccc2c1 | inactive | –
9 | CCn1c(=O)c2c(nc(/C=C/c3ccc(OC)c(OC)c3)n2C)n(CC)c1=O | inactive | –
10 | Nc1ncnc2c1ncn2Cc1c(F)cccc1Cl | inactive | –
11 | NC(=O)Nc1nc2ccccc2[nH]1 | inactive | –
12 | CC(=O)O[C@H](CC(=O)[O-])C[N+](C)(C)C | inactive | –
13 | CNc1ncnc2nc[nH]c12 | inactive | –
14 | NS(=O)(=O)c1cc2c(cc1Cl)NC(CSCc1ccccc1)=NS2(=O)=O | inactive | –
15 | CCCC(=O)O[C@]1(C(=O)CCl)[C@@H](C)C[C@H]2[C@@H]3CCC4=CC(=O)C=C[C@]4(C)[C@@]3(F)C(=O)C[C@@]21C | inactive | –
16 | OCC(O)[C@@H](O)[C@H](O)[C@H](O)CO[C@H]1O[C@H](CO)[C@@H](O)[C@H](O)[C@H]1O (stereo not given in full) | inactive | –
17 | CCO[Si](CCCN=C=O)(OCC)OCC | inactive | –
18 | CCCCC1CCCCC(=O)O1 (stereo not given) | inactive | –
19 | CC/C=C\C#N | inactive | –
20 | NCCN1CCNC1=O | inactive | –

Row | SMILES | outcome | viability change, negative = cytotoxic
21 | CCC(C(=O)NC(N)=O)c1ccccc1 (stereo not given) | inactive | –
22 | CC(C)CCOC(=O)CC(C)C | inactive | –
23 | NS(=O)(=O)c1cc2c(cc1C(F)(F)F)NC(Cc1ccccc1)NS2(=O)=O (stereo not given) | inactive | –
24 | C=CCOCC(O)CS(=O)(=O)O (stereo not given) | inactive | –
25 | CCOC(=O)[C@H](CCc1ccccc1)N[C@@H](C)C(=O)N1CCC[C@H]1C(=O)O | inactive | –
26 | COC[C@H](c1ccc(C(F)(F)F)cc1)N1CCN(C2(C)CCN(C(=O)c3c(C)ncnc3C)CC2)C[C@H]1C | inactive | –
27 | C=CC(=O)N1CCOCC1 | inactive | –
28 | CCN1CCCC(OC(=O)C(c2ccccc2)c2ccccc2)C1 (stereo not given) | inactive | –
29 | CCN1CCN(c2cc3c(cc2F)c(=O)c(C(=O)O)cn3C2CC2)CC1 | inactive | –
30 | CN(C)C(=O)Nc1ccccc1 | inactive | –
31 | CC(C)CCCC(C)NCCC(C)C (stereo not given) | inactive | –
32 | CN1[C@@H]2CC[C@H]1CC(NC(=O)n1c(=O)[nH]c3ccccc31)C2 (stereo not given in full) | inactive | –
33 | NC(N)=NS(=O)(=O)c1ccc(N)cc1 | inactive | –
34 | O=C(O)c1ccc[n+]([O-])c1 | inactive | –
35 | C1C2OC2C2C1C1CC2C2OC12 (stereo not given) | inactive | –
36 | C[C@H](O)C(=O)Nc1c(I)c(C(=O)NC(CO)CO)c(I)c(C(=O)NC(CO)CO)c1I | inactive | –
37 | NCC[C@H](O)C(=O)N[C@@H]1C[C@H](N)[C@@H](O[C@H]2O[C@H](CN)[C@@H](O)[C@H](O)[C@H]2O)[C@H](O)[C@H]1O[C@H]1O[C@H](CO)[C@@H](O)[C@H](N)[C@H]1O | – | 1.11% [at 0.349 µM]
38 | Cc1onc(-c2ccccc2)c1-c1ccc(S(N)(=O)=O)cc1 | inactive | –
39 | COc1ccc2cc(C=O)ccc2c1 | inactive | –
40 | CCCCCCCCCCC1CO1 (stereo not given) | inactive | –
